Data published in the supplement of paper PMC11732987, “Enantioselective OTUD7B fragment discovery through chemoproteomics screening and high-throughput optimisation” (Communications Chemistry, 2025).

Legend:
Test in all cases: log2 ratio of Biotin-Ahx-Ub-VS probe labelling (fragment/DMSO); higher = less target engagement (more negative = stronger competition), active = hit call of the paper (q ≤ 0.05, log2 ratio ≤ -1)
Settings in all cases: compound concentration: 200 uM; treatment time: 3 h
USP42 = biological target: T1, USP42 (UniProt Q9H9J4)
T1 sequence (whole entry): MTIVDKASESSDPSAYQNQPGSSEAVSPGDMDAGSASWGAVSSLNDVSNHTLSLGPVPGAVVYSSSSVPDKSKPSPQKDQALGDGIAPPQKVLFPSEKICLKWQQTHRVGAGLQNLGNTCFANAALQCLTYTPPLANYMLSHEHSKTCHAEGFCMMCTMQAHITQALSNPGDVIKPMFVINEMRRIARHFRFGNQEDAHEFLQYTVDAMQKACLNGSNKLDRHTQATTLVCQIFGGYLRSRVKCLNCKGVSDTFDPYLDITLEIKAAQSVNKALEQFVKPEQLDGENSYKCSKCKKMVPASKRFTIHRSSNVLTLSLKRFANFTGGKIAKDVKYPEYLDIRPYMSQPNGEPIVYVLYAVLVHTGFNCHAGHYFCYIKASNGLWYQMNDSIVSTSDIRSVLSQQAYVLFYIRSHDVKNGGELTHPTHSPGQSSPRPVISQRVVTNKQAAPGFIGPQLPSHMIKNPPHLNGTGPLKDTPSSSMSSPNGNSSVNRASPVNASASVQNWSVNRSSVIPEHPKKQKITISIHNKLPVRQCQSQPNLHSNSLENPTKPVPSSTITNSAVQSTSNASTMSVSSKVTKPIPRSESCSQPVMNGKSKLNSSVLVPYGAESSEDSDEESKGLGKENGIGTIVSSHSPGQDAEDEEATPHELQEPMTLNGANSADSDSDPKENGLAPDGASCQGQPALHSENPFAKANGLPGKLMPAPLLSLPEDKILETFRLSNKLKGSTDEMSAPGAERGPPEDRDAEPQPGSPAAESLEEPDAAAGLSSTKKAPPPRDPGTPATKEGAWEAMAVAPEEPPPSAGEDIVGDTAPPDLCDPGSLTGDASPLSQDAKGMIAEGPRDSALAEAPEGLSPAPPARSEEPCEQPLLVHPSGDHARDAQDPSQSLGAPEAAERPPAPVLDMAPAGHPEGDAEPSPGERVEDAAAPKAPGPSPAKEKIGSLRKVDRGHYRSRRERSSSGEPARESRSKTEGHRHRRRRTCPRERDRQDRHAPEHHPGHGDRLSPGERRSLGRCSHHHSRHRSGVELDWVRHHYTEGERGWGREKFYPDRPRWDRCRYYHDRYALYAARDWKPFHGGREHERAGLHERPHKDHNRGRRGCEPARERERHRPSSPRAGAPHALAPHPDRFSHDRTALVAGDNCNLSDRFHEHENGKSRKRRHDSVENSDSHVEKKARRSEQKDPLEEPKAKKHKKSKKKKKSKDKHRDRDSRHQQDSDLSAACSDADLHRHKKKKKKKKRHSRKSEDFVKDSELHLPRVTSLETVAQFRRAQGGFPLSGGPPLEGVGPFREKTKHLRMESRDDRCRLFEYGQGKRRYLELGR
In short: (§1)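 HEK293T lysate (495 µg per sample, in Tris/CHAPS/IGEPAL buffer with protease inhibitors) was exposed in triplicate for 3 h to fragment at 200 µM or to vehicle, then to Biotin-Ahx-Ub-VS at 0.5 µM final for 1 h. Labelled DUBs were enriched on NeutrAvidin, digested with LysC and trypsin, and analysed by diaPASEF LC-MS/MS. Spectronaut label-free quantities were normalised to the global median, and values are average log2 ratios of fragment over vehicle from an unpaired t-test. Only proteins with ≥2 unique peptides were used.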

USP46 = USP46 (UniProt P62068)
Sequence of USP46 (P62068 whole entry): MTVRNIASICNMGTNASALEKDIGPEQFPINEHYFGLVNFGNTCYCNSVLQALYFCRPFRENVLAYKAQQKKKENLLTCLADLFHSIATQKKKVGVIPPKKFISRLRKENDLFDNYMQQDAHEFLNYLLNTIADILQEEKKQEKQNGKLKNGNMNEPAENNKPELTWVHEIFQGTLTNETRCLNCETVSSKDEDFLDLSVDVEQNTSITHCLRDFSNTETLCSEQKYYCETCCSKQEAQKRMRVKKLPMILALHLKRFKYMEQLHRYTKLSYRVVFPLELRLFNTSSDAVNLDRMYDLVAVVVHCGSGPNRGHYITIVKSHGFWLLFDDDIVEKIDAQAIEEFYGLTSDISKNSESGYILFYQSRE
In short: as §1

USP47 = biological target: T2, USP47 (UniProt Q96K76)
T2 sequence (whole entry): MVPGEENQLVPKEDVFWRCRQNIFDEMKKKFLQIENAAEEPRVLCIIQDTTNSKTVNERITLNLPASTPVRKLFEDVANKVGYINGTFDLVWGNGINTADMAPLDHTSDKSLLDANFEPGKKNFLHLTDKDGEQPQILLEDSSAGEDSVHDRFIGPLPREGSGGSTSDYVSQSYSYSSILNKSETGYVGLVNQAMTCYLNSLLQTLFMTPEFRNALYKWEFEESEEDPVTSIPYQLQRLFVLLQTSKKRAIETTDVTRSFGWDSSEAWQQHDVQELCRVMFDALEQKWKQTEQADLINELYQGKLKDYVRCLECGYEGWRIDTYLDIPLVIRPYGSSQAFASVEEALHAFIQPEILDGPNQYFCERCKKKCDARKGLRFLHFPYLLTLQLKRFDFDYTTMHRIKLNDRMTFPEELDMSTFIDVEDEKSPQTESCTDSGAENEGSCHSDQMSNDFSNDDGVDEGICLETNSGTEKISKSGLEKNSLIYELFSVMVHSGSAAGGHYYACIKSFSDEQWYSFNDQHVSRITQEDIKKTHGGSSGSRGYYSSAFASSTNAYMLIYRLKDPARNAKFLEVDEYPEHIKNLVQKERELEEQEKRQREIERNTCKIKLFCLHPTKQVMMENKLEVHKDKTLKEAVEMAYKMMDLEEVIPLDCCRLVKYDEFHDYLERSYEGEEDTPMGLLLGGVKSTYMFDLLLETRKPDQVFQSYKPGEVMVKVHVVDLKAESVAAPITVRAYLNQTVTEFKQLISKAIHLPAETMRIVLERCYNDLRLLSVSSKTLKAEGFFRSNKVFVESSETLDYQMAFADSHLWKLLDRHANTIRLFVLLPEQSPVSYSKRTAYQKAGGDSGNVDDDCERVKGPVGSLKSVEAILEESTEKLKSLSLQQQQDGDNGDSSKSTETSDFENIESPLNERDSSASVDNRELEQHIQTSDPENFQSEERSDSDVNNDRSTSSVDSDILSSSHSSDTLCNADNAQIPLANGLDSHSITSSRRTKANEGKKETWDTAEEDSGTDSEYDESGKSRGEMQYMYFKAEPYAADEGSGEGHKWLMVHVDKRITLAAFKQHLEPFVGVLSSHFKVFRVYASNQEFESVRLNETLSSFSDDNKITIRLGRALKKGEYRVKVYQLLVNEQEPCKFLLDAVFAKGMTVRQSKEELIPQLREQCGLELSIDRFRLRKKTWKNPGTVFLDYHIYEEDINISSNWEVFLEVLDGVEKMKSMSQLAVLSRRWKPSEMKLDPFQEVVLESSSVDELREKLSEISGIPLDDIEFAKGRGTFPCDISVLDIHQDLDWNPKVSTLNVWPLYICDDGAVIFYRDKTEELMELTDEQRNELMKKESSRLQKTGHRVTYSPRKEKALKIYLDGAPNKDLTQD
In short: as §1

USP48 = biological target: T3, USP48 (UniProt Q86UV5)
T3 sequence (whole entry): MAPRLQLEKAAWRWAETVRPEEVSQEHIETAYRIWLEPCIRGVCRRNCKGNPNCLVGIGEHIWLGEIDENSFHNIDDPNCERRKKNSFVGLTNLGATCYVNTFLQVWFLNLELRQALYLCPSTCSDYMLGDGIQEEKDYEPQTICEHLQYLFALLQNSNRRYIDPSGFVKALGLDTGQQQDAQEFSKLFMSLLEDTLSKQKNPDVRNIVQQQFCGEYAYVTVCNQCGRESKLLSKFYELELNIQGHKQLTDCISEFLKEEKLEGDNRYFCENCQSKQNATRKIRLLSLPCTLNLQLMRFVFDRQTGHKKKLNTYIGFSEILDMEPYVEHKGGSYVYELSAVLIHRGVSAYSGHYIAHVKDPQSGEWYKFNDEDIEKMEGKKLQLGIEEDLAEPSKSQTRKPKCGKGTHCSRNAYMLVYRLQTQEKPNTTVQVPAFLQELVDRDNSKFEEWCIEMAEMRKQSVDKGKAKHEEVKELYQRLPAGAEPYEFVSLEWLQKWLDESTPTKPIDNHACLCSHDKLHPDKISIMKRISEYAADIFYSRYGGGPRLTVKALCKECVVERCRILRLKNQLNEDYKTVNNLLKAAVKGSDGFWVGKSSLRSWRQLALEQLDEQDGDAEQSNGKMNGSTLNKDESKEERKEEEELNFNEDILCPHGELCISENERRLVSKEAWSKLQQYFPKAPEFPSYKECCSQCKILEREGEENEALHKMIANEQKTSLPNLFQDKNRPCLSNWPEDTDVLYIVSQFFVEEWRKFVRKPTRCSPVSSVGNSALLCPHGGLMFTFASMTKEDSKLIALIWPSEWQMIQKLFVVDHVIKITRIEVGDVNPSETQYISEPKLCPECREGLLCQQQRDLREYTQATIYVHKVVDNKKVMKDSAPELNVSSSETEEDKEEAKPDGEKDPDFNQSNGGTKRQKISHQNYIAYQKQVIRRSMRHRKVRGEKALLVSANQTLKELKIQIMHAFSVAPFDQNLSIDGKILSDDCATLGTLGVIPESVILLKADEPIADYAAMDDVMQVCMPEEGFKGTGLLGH
In short: as §1

USP5 = biological target: T4, USP5 (UniProt P45974)
T4 sequence (whole entry): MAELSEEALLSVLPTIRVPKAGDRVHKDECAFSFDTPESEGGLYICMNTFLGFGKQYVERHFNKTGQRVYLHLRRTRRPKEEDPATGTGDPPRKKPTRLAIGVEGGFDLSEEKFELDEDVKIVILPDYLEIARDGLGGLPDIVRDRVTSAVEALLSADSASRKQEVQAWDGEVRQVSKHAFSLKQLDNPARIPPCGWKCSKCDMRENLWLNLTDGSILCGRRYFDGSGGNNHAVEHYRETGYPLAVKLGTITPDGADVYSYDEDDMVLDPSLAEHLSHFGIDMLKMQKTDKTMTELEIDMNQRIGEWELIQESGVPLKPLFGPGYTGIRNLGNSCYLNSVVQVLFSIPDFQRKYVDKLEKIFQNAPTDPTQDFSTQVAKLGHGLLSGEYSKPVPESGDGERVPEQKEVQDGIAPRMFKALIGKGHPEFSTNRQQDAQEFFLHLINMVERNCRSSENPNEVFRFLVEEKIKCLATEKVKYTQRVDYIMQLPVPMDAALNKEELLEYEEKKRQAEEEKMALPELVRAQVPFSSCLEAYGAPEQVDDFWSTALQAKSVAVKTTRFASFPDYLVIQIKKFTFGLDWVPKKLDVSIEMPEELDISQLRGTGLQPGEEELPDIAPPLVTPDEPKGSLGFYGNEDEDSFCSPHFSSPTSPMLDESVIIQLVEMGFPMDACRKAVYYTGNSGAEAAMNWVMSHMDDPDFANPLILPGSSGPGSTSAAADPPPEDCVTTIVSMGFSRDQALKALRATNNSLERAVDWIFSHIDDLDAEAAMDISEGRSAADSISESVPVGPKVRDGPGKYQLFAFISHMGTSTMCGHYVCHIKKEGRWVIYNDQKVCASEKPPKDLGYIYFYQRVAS
In short: as §1

USP54 = USP54 (UniProt Q70EL1)
Sequence of USP54 (Q70EL1 whole entry): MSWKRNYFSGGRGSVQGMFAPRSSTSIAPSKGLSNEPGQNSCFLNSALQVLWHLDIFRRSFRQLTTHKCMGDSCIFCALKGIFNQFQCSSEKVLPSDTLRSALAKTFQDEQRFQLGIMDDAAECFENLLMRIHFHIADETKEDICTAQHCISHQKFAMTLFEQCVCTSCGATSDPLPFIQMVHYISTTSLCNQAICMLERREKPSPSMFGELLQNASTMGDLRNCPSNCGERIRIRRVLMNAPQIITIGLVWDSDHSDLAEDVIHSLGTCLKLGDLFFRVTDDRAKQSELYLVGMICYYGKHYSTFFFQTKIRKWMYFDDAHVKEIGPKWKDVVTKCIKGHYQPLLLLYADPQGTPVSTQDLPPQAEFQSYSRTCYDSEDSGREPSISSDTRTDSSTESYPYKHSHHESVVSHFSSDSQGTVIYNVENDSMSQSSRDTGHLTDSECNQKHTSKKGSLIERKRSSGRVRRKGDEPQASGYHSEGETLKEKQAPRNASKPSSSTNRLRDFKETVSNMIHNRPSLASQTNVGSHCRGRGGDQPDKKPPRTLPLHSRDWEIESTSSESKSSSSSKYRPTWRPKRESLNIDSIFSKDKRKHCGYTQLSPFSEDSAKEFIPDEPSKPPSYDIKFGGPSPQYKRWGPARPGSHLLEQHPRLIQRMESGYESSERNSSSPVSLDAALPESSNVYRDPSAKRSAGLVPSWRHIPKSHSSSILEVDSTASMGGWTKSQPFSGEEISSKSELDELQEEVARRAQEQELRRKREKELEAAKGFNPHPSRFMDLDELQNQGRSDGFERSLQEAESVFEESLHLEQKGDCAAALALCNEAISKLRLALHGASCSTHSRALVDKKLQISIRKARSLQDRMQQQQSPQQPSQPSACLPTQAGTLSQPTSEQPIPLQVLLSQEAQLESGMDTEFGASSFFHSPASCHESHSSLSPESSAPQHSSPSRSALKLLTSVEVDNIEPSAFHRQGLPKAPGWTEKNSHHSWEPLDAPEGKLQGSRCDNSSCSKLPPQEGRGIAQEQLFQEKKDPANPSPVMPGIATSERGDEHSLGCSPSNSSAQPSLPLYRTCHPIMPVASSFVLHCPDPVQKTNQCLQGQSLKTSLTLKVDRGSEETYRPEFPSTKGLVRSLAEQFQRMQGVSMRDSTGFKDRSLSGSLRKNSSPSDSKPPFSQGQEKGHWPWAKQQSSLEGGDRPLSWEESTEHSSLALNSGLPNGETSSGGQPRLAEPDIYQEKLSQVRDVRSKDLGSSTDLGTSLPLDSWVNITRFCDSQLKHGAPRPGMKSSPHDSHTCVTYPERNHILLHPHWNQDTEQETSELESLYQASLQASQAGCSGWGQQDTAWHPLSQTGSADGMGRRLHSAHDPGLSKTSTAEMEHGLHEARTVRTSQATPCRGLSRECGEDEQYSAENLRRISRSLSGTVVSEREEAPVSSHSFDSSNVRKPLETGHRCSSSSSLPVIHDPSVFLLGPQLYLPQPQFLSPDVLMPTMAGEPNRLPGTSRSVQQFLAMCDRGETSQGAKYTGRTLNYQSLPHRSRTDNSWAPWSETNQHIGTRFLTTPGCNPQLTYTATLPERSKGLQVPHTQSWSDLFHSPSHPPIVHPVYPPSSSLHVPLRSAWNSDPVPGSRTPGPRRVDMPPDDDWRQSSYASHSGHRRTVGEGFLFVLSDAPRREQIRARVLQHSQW
In short: as §1

USP7 = USP7 (UniProt Q93009)
Sequence of USP7 (Q93009 whole entry, looked up): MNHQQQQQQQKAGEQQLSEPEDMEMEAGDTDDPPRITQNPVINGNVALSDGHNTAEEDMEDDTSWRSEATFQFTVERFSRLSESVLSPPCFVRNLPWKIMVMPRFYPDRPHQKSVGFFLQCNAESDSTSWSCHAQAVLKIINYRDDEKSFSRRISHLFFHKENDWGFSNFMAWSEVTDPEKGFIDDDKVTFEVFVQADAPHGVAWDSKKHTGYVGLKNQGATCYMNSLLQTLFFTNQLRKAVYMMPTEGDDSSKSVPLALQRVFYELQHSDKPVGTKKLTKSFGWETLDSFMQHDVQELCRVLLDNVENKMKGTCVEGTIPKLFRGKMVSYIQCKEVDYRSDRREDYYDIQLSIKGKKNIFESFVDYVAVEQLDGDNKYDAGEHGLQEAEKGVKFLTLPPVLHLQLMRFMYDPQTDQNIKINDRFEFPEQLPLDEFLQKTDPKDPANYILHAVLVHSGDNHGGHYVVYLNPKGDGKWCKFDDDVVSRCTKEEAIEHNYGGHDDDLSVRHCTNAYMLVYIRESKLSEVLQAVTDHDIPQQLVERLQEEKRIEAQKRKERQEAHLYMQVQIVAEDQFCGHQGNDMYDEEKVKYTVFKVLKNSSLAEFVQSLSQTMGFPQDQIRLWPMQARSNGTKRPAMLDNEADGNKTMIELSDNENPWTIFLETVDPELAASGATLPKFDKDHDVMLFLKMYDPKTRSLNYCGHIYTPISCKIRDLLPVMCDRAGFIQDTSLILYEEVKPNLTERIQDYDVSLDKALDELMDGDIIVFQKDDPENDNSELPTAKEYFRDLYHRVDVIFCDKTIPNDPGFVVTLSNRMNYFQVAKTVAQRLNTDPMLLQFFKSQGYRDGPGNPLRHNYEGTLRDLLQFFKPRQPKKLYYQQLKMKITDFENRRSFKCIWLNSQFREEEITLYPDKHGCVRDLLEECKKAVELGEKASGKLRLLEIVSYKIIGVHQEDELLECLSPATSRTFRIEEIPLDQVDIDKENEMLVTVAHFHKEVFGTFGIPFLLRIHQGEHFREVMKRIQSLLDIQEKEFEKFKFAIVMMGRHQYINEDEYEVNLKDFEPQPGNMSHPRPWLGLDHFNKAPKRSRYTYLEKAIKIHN
In short: as §1

USP8 = biological target: T5, USP8 (UniProt P40818)
T5 sequence (whole entry): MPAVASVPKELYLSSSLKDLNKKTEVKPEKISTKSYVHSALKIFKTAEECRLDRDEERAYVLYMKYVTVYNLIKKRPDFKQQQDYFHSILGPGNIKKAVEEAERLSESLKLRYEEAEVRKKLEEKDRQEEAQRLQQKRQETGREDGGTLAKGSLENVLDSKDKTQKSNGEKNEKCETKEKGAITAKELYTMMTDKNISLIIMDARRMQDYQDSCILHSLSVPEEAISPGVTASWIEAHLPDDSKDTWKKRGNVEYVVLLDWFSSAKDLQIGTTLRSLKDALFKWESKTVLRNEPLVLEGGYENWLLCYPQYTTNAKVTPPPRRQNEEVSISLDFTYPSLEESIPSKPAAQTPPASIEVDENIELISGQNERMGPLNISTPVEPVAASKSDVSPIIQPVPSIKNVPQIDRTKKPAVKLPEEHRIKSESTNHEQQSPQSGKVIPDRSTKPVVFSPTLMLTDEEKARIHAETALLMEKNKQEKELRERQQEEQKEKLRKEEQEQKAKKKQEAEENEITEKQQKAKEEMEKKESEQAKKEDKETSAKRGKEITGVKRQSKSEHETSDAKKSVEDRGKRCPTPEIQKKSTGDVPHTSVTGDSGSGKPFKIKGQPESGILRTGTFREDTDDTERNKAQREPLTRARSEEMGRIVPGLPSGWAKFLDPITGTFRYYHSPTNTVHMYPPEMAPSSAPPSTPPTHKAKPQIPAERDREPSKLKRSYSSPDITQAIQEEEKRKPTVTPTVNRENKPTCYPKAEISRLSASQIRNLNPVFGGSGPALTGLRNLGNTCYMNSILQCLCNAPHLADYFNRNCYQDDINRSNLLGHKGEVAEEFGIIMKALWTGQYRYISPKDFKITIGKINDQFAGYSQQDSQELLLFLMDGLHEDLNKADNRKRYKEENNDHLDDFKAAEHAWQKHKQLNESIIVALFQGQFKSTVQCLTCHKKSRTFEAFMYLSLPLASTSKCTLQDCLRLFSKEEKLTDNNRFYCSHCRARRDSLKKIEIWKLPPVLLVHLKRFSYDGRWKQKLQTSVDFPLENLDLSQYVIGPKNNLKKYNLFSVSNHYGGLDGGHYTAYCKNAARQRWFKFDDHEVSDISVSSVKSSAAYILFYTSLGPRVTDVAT
In short: as §1

Measured: log2 ratio of Biotin-Ahx-Ub-VS probe labelling

O=C(CCl)Nc1cccc2ncccc12
inactive: USP42 0.41 | USP46 0.096 | USP47 0.325 | USP48 -0.121 | USP5 0.466 | USP54 -0.107 | USP7 -0.116 | USP8 -0.176
